Screening data as filed in PubChem.
Marburg entry inh: Marburg virus entry inhibition; AID 540276; Potency, µM (series often up to 37.8 µM), inactives show at the top dose activity change, negative = inhibition, most hits filed as inhibitors; hit rate 1.8% among 300,000; Marburg virus pseudotyped entry inhibition, cell reporter; calls by dose curve; tested in HEK293 cells
RE007 growth inh: less growth of the S. pombe RE007 Vpr strain; S. pombe RE007 Vpr strain, BacTiter-Glo ATP luminescence, 24 h; Potency, µM (top dose mostly 92.2 µM), for inactives: top-dose activity change, negative = less growth, usual class: inhibitors; hit rate 0.21% among 360,000; active means well fitted falling curve with a large enough effect; inconclusive means small, poorly fitted or top-dose-only effect; inactive means no such curve, though single readings can be large or run the other way; further: nearly all actives have a fitted effect of over 50% in size
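Fission yeast strain RE007, carrying one chromosomally integrated HIV-1 vpr copy, was seeded at OD 0.01 in PMG+AL medium with 23 nL pinned compound. After 24 h at 30 °C and 99% humidity, viability was read by BacTiter-Glo luminescence.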
HCV inhibitor: HCV inhibition. Huh7.5.1 HCVcc-Cre infection, luciferase reporter, 44 h. Potency, µM (highest dose often 41.8 µM), without a hit: at the highest dose activity change, negative = inhibition, most hits filed as inhibitors. hit rate 3.4% among 340,000. AID 651820
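Infectious HCV cell culture screen: compound-treated cells (1,000/well, pre-plated 4 h) are infected with HCVcc-Cre at roughly 0.5 moi and grown 44 h. Infection is quantified by luciferase signal after 15 min substrate incubation at room temperature.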
Sm TGR block: S. mansoni TGR enzyme inhibition | Q962Y6 | purified TGR, DTNB reduction, TNB absorbance 405 nm | Potency, µM (series often up to 114 µM), without a hit: top-dose activity change, negative = inhibition, actives largely listed as inhibitors | hit rate 3% among 360,000 | AID 485364; further: nearly all actives have a fitted effect of over 60% in size
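Kinetic colorimetric format: TGR-catalysed, NADPH-driven DTNB reduction monitored via TNB absorbance. Enzyme dispensed at 20 nM; compound exposure 15 min at room temperature before reaction start.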
FMDV antiviral: antivirals against foot and mouth disease virus | FMDV antiviral cell-based qHTS | hit rate 1.2% among 410,000 | Potency, µM (doses to about 57.9 µM), for inactives: at the top dose activity change, negative = inhibition, actives largely listed as inhibitors; calls by dose curve; tested in HEK293T cells; further: read-out not given here; nearly all actives have a fitted effect of over 45% in size
LASV entry inh: inhibitors of Lassa virus binding or cell entry. Lassa virus pseudotype entry inhibition, cell reporter. hit rate 1.2% among 300,000. AID 540256. Potency, µM (titrated, usually from 37.9 µM), without a hit: at the top dose activity change, negative = inhibition, hits mostly inhibitors; calls by dose curve; tested in HEK293 cells; further: nearly all actives have a fitted effect of over 50% in size
The depositor's hits bear a star; ? = inconclusive; · = no result given; [ ] = dose if it differs, or a comment. The list is not random: actives were taken first. Their share in the collection is about 7.2%. Unless noted, the call rests on the fitted dose curve; in most records, active means well fitted curve in the direction sought with a large enough effect; inconclusive means small, poorly fitted or top-dose-only effect, or another doubt; inactive means no such curve, though single readings can be large; an effect the other way counts as inactive or inconclusive. On the % scale 0 is the no-effect control and ±100 the full control effect; potency means the concentration at half of the fitted maximal effect.

SMILES | Marburg entry inh | RE007 growth inh | HCV inhibitor | Sm TGR block | FMDV antiviral | LASV entry inh
COc1ccc(CNC(=O)Nc2cn(CC(C)C)c(=O)c3ccccc23)cc1 | · | · | · | 28.5% | 8.8% | ?
CCN(CC)C(=O)CSC1=C(C#N)[C@H](c2ccco2)C(C(=O)OCCOC)=C(C)N1 | 9.3% | · | · | · | · | ·
C[C@@H]1CCCN1[C@@H]1C[S+](=O)([O-])N[C@@H]1COCc1ccccc1 | · | · | · | · | · | 6.6%[46.1 µM]
Cc1ccc(-n2c(=O)c3c4c(sc3n3c(C)nnc23)CO[C@H](C(C)C)C4)cc1 | 13.5% | · | · | · | · | ·
N[C@](CC1c2ccccc2Oc2ccccc21)(C(=O)O)[C@@H]1C[C@@H]1C(=O)O | · | · | · | · | 6.2% | ·
Cc1cc(SCC(=O)c2ccc3c(c2)OCO3)nc2ccccc12 | 23.4% | 0.3% | ? | 1.1% | 44.7% | -3.4%
C/C=C(/C)C(=O)Nc1cccc(C2=NOC3(C2)C[C@H](C(N)=O)N(C(=O)Cc2ccc([N+](=O)[O-])cc2)C3)c1 (stereo partly specified) | 2.0% | -6.8% | -19.4% | 1.6% | -15.0% | ·
CC(C)(C)c1ccc(C(=O)Nc2ccc(N3CCOCC3)cc2)cc1 | ? | 7.9% | 1.78µM* | -9.8% | · | -28.3%
O=C1/C(=C\c2ccco2)NC(=S)N1c1ccccc1 | ? | -4.0% | -3.1% | -12.7% | 2.6% | ?
COCCn1c(=O)c(-c2cc(F)cc(F)c2)nc2cnc(OC)nc21 | · | · | · | · | -18.6% | ·
N#C/C(=C\c1cc(Br)c(O)c(Br)c1)c1nc2ccccc2c(=O)[nH]1 | · | · | · | -28.1% | -16.7% | 1.4%[46.1 µM]
O=C(CCl)Nc1ccccc1Sc1ccc(Cl)cc1 | 23.1µM* | 0.7%[3.69 µM] | ? | -31.9% | 31.6µM* | ?
CC(=O)c1ccc(-c2nnc(CCC(=O)N(C)Cc3cccc4cnccc34)o2)s1 | -5.0%[46.1 µM] | -19.1% | -3.7% | 39.8µM* | 20.0% | ·
Cc1nc2nc(SCC(=O)NC3CCCCC3)nn2c(C)c1Cc1ccccc1Cl | ? | · | · | -4.6% | -5.0% | 17.4%[46.1 µM]
CN(Cc1ccc2c(c1)OCCO2)C(=O)CSc1ncnc2sccc12 | -33.7% | 2.5% | ? | · | 39.8µM* | -29.1%
Fc1ccccc1CSc1nnc(-c2cnccn2)n1Cc1ccco1 | 2.7% | 21.7% | 8.3% | -21.1% | 30.8% | 17.0%
CN(C)CCCn1cnc2c(c1=N)C(c1ccccc1)c1ccc3ccccc3c1O2 (stereo unspecified) | · | · | 8.91µM* | -3.0% | ? | ·
CCS(=O)(=O)c1ncc(Cl)c(C(=O)Nc2ccc(S(=O)(=O)N3CCCC(C)C3)cc2)n1 (stereo unspecified) | ? | 8.3% | 12.6µM* | 0.355µM* | 10µM* | ?
COc1ccc(N2CCN(C(CNC(=O)CC(C)C)c3ccc4c(c3)OCO4)CC2)cc1 (stereo unspecified) | · | · | · | -4.8% | 2.6% | 1.9%[46.1 µM]
Cn1c(=O)cc(OCCCC(=O)NCc2ccco2)c2ccccc21 | -8.5% | 11.2% | -6.4% | 39.8µM* | 31.7% | -12.9%
COc1cc(C(=O)N2CCc3c([nH]c4ccccc34)C2c2ccc(F)cc2)cc(OC)c1OC (stereo unspecified) | · | · | · | 3.3% | -14.2% | 8.91µM*
Cc1ccc(C)c(Cn2c(=O)n(CCCC(=O)NCCc3ccc(Cl)cc3)c(=O)c3ccccc32)c1 | -12.6%[46.1 µM] | · | · | 13.4% | 0.0% | -12.9%[46.1 µM]
CC(=O)c1cccc(NC(=O)Cn2c(SCC(=O)Nc3ccc(F)cc3)nc3ccccc32)c1 | · | · | · | -7.3% | -7.0% | -21.5%[46.1 µM]
C/C(=C\c1ccccc1F)C1Nc2cccc3cccc(c23)N1 | · | · | · | ? | -0.7% | ·
N/C(=N\OC(=O)c1ccccc1Cl)c1cccnc1 | ? | 20µM* | 4.6% | -1.2% | -36.1% | ?
SMILES | Marburg entry inh | RE007 growth inh | HCV inhibitor | Sm TGR block | FMDV antiviral | LASV entry inh
CCNc1ncc2nc(-c3cc(F)cc(F)c3)c(=O)n(Cc3cccs3)c2n1 | · | · | · | · | -9.8% | ·
Cc1nc(C(=O)Nc2cc(F)cc(Cl)c2)sc1C1(C)CC(c2ccccc2)=NO1 (stereo unspecified) | · | 22.8% | 14.1µM* | · | ? | ·
O=[N+]([O-])c1ccc(N/N=C/c2cn(-c3ccccc3)nc2-c2ccccc2)cc1 | ? | 9.9% | 4.9% | 10.5% | 3.1% | -17.2%
CNC(=S)Nc1ccc(Cc2ccncc2)cc1 | -5.4%[46.1 µM] | 5.1% | 0.0% | 39.8µM* | 4.0% | -20.4%[46.1 µM]
CSc1nc2sc3c(c2c(=O)n1C)CCCC3 | 11.9% | -19.1% | 11.2µM* | -24.9%[11.4 µM] | · | 1.6%
Cc1cccc(N=Nc2ccc(O)c3ncccc23)c1 | 4.47µM* | ? | 5.62µM* | -11.0% | 5.8% | ?
COc1ccccc1N1CCN(CC(O)COc2ccc(C)cc2C(C)(C)C)CC1 (stereo unspecified) | ? | · | · | 0.8% | -30.0% | 0.8%[46.1 µM]
CCCN(CCC)CC(O)Cn1c2ccccc2c2ccccc21 (stereo unspecified) | 7.08µM* | -15.0% | ? | -2.3%[57.1 µM] | -4.8% | -9.4%[46.1 µM]
COC(=O)C1=C(C)N(CC(C)C)C(=O)/C1=C\c1cccs1 | -4.9% | -8.3% | 15.8µM* | -12.6% | 0.0% | -1.2%
Cn1c(Nc2ccc(Cl)cc2)cc(=O)n(C)c1=O | 17.0%[46.1 µM] | 2.2% | 5.0% | 20µM* | -13.6% | -9.6%[46.1 µM]
COC(=O)c1ccc(NC(=O)Nc2ccc(F)cc2F)cc1 | ? | 5.0% | 11.2µM* | 8.3% | 9.9% | 15.9%[46.1 µM]
CCC(C)NC(=O)CSc1nc2cc3c(cc2c(=O)n1Cc1ccc(C(=O)NCCc2ccc(OC)c(OC)c2)cc1)OCO3 (stereo unspecified) | · | · | · | -2.9% | · | -13.7%[46.1 µM]
COc1cc(OC)cc(C(=O)Nc2cc(NC(=O)c3ccco3)ccc2OC)c1 | 0.2%[46.1 µM] | -23.1% | 10µM* | -12.9% | -20.7% | -30.1%
COC(=O)c1cc(S(=O)(=O)Nc2cccc(OC)c2)cn1C | · | 7.6% | ? | -23.1% | 19.9% | ·
CCOC(=O)c1c(NC(=O)CN2CCCCC2)sc2c1CCN(C(=O)OCC)C2 | ? | 0.7% | 10µM* | -2.1% | · | ?
CSc1nc(O)c(N=Nc2ccc(F)cc2F)c(=O)[nH]1 | · | 25.1µM* | -11.6% | -6.9% | -14.2% | ·
COc1cccc(OC)c1OCC(C)CNCC1CCCO1 (stereo unspecified) | -13.3% | -14.2% | 1µM* | -8.8% | · | 5.6%
CCN(CC)CCN(C(=O)c1c(F)cccc1F)c1nc2cc(C)cc(C)c2s1 | · | -20.4% | 10µM* | 30.7% | -24.4% | ·
O=C(/C=C/c1cccs1)Nc1ccc(N2CCOCC2)c(S(=O)(=O)Nc2ccccc2Cl)c1 | ? | 12.9% | ? | 4.0% | 84.1% | ?
Cc1cc(=O)oc2cc(OCc3cn(CC(=O)c4ccc(O)cc4)nn3)ccc12 | · | · | · | · | · | 2.0%[46.1 µM]
